The target in the first assay is IREB2. Nature of the assay: pooled miR-30 sensor sort-seq; sequence = guide strand. As to conditions: shRNA.
As for TTCATCATCATTTACATCCATG, the sensor-assay potency score (higher = more potent) is -0.574.

In turn, TTTTCTTCAAAAACCACTCTTG came in with a sensor-assay potency score (higher = more potent) of -0.106.

For the sequence TGTCACAGCAACTCTATCCTGA, the sensor-assay potency score (higher = more potent) came to 0.64. Turning to TAAAATTCCACAGGTAACCAAA, the sensor-assay potency score (higher = more potent) was -1.05.

TATTGTAGTTCGATCAACTATA yielded a sensor-assay potency score (higher = more potent) of -0.8.

Another assay deals with IRF2. The assay is described as above. As to conditions: shRNA.
Sequence TTTCCTTTCTTAGAAGGCCGTT registered a sensor-assay potency score (higher = more potent) of -0.36. Still for that read-out and setting: for TTCTGCATAGGAAGACACGGGG the value was -0.312; for TTGCTCTCCTCTTTGATGGTGA, -0.593.

Turning to TCTTGATTCTCAATGTTGCTGT, the sensor-assay potency score (higher = more potent) stood at 0.147. Same read-out and setting: for AATCTCTTGATTCTCAATGTTG the value was -1.2. TTTGCCTTCAATATTCCTCTTC came in with a sensor-assay potency score (higher = more potent) of 0.432. The same measure, in the same setting: then TACAACTTGGCAAATGTCTGGC, with 0.449. Still for that read-out and setting: for TTCAATATTCCTCTTCCGCCAG the value was -0.844; for TTTCTTTATGCTTTTATCCTTG, -0.739; for TTTCTGCATAGGAAGACACGGG, -0.335. The sequence TATCAGTCGTTTCGCTTTCTGC showed a sensor-assay potency score (higher = more potent) of -0.797.

A further assay addresses IRX2. The assay is described as above. As to conditions: shRNA.
Regarding TTCTTGGGCTCGTAGCCGCCGC, the sensor-assay potency score (higher = more potent) is -1.6. Same read-out and setting: then TACTTGTCCTTGCACTCCGAGC, with -1.54; and TTGTCGGGACTCTCGTCCTTGC, with -0.88.

Turning to TGTCCTTGCACTCCGAGCCCGA, the sensor-assay potency score (higher = more potent) is -0.973. On the same count and under the same terms, for TTCGCTTTTGTTTCTCGGGGCC the value was -0.0873; for TTGTCCTTGCACTCCGAGCCCG, -1.01; for TCTTCGCTTTTGTTTCTCGGGG, -0.791. Sequence ATGGCTAGCATGATCTTCTCGC gave a sensor-assay potency score (higher = more potent) of -0.31. Same read-out and setting: for TAGTTTGTGTAGTTGCCGTAGA the value was 0.0957.

Turning to TCTTTCTTGGGCTCGTAGCCGC, the sensor-assay potency score (higher = more potent) is -1.

For the sequence ATCTTCGCTTTTGTTTCTCGGG, the sensor-assay potency score (higher = more potent) is -1.09. The same measure, in the same setting: for TCCTCGTCCTCATCTTCGCTTT the value was -1.22.

The next assay has as its target ISLR2. The assay is described as above. Conditions: shRNA.
TTGAAAACAACGAAAACAGGAA displayed a sensor-assay potency score (higher = more potent) of -0.395. For TTTGTAAGCGCAGTCCGCGAAC, the sensor-assay potency score (higher = more potent) was -1.25.

The sequence TTTCCAAAGTCTTCGCTCGTTT showed a sensor-assay potency score (higher = more potent) of -0.577. Still for that read-out and setting: then TTGCGCAGGTCGCTCCACGGAA, with -1.26; and TTGAGCTCTGCGCTCTGGTTGA, with -0.693. In the case of TGAGCGTACTTGTCCACGCAGG, the sensor-assay potency score (higher = more potent) was -1.13.

Turning to TTTGGAACTAAAAACTAGGGGT, the sensor-assay potency score (higher = more potent) was determined as 0.382. Same read-out and setting: for TAGCGCACCGAGTGCGTCCCGG the value was -1.05; for TTGACGCCTTCCTCTACGCGGG, -1.19; for TTGTCAGGGACTACACGCCGGG, -0.648.

Values taken from the OligoGym collection.
Further: reference of the scale not given here.
